# Bioassay records from PubChem BioAssay.
# G9a block: qHTS Assay for Inhibitors of Histone Lysine Methyltransferase G9a. Potency, µM (series often up to 102 µM), for the others: at the top dose activity, negative = inhibition, usual class: inhibitors. Histone-lysine N-methyltransferase EHMT2 (Homo sapiens), Q96KQ7. G9a H3K9 monomethylation, AlphaScreen, 2 h. AID 504332, 2011. hit rate 8.8% among 350,000; note: % is set by controls: 0 for no effect and ±100 for the full control effect; nearly all actives have a fitted effect of over 75% in size
# Target sequence (Q96KQ7 913-1193 limits assumed): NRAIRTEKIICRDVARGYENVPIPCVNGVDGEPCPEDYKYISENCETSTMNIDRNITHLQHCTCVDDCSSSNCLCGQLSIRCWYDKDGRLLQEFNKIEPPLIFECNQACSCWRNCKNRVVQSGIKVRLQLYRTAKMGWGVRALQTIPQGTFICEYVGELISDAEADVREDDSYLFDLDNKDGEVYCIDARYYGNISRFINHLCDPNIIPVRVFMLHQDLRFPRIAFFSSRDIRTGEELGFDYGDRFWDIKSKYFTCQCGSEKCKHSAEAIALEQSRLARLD
#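 Chemiluminescent proximity detection of H3K9 monomethylation, read after 10 min bead incubation in the dark. Reaction: 20 nM G9a, 500 nM biotin-H3K9 peptide, 20 uM SAM cofactor, 2 h, room temperature, following 15 min enzyme-compound preincubation.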
# Sfp PPTase inh: qHTS Assay for Inhibitors of Bacillus subtilis Sfp phosphopantetheinyl transferase (PPTase); 4'-phosphopantetheinyl transferase ffp (Bacillus subtilis), Q9F4F7; Biochemical Sfp PPTase activity, qHTS; Potency, µM, without a hit: largest response in the series, negative = inhibition, actives largely listed as inhibitors; hit rate 3.5% among 310,000;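 note: the enzyme is Sfp with the accession as filed and its product quenches rhodamine fluorescence; 0% = enzyme reaction without inhibitor and -100% = no enzyme wells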
#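 Reaction rates are the 30-min fluorescence difference (ex 525, em 598 nm) in wells containing 15 nM Sfp, 5 uM rhodamine-CoA and 12.5 uM BHQ-2-YbbR at pH 7.6 with 10 mM MgCl2.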
# BAZ2B block: qHTS Assay for Inhibitors of BAZ2B; Bromodomain adjacent to zinc finger domain protein 2B (Homo sapiens), Q9UIF8; AlphaScreen BAZ2B-H3K14Ac peptide displacement; Potency, µM (titrated, usually from 114 µM), for inactives: at the top dose activity change, negative = inhibition, usual class: inhibitors; hit rate 4.4% among 360,000; note: % is set by controls: 0 for no effect and ±100 for the full control effect; nearly all actives have a fitted effect of over 60% in size
#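 Multi-concentration screen (max 110 uM) measuring displacement of acetylated histone H3 peptide from BAZ2B by AlphaScreen, using 50 nM protein, 50 nM peptide and 10 ug/mL streptavidin donor plus Ni-chelate acceptor beads.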
# HP1b binding inh: HTS for Inhibitors of HP1-beta Chromodomain Interactions with Methylated Histone Tails; hit rate 0.56% among 390,000; AlphaScreen HP1-beta / biotin-H3K9me3 peptide binding; Chromobox protein homolog 1 (Homo sapiens), P83916; Potency, µM (top dose mostly 114 µM), without a hit: at the highest dose activity change, negative = inhibition, actives largely listed as inhibitors; note: nearly all actives have a fitted effect of over 70% in size
# Target sequence (P83916 whole entry, looked up): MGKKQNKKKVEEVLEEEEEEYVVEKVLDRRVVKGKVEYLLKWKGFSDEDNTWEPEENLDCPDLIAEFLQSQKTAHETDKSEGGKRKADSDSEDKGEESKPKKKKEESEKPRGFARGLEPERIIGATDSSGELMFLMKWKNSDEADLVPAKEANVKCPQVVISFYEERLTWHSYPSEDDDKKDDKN
#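 Compound inhibition of the preformed complex between 50 nM HP1-beta and 50 nM biotinylated H3K9me3 peptide was read by AlphaScreen. Buffer was PBS pH 7.4 with 0.01% Tween-20. Incubations ran 30 min at room temperature, with 10 ug/mL donor/acceptor beads.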
# JMJD2A Tudor inh: qHTS Assay for Inhibitors of JMJD2A-Tudor Domain. Lysine-specific demethylase 4A (Homo sapiens), O75164. AlphaScreen JMJD2A-Tudor / H3K4me3 peptide binding. Potency, µM (doses to about 114 µM), without a hit: at the top dose activity change, negative = inhibition, actives largely listed as inhibitors. hit rate 4.4% among 390,000; note: % is set by controls: 0 for no effect and ±100 for the full control effect; nearly all actives have a fitted effect of over 50% in size
# L3MBTL1 inh: qHTS Assay for the Inhibitors of L3MBTL1; AlphaScreen L3MBTL1–H3K9me1 peptide binding; hit rate 0.66% among 230,000; Potency, µM (series often up to 57.1 µM), for the others: at the highest dose activity, negative = inhibition, most hits filed as inhibitors; AID 485360, 2010; Lethal(3)malignant brain tumor-like protein 1 (Homo sapiens), Q9Y468; note: % is set by controls: 0 for no effect and ±100 for the full control effect; nearly all actives have a fitted effect of over 60% in size
#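 Read-out is AlphaScreen signal from streptavidin donor and nickel chelate acceptor beads (10 ug/mL final each) bridging L3MBTL1 (50 nM) and biotinylated K9-monomethylated H3(1-15) peptide (75 nM), after 30 min compound exposure at room temperature.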
# An asterisk follows results filed as active; ? = inconclusive; / = not tested or not shown; ! = a repeat was not active; [ ] = another dose, or the depositor's remark. An excerpt weighted towards active compounds, which were near 12% of everything screened. Calls come from the whole dose curve; as a rule, active = well fitted curve in the direction sought with a large enough effect; inconclusive = small, poorly fitted or top-dose-only effect, or another doubt; inactive = no such curve, though single readings can be large; an effect the other way counts as inactive or inconclusive. Potency is the fitted concentration of half-maximal effect.
SMILES,G9a block,Sfp PPTase inh,BAZ2B block,HP1b binding inh,JMJD2A Tudor inh,L3MBTL1 inh
C/C(CC(=O)NC1CCCC1)=N\NC(=O)c1ccc([N+](=O)[O-])c(Cl)c1,5%[59 µM],?,-5%,18%,-20%,-6%
COc1ccc(CCN(C)CCC(=O)Nc2ccc(C)cc2)cc1OC,-50%[59 µM],2%,3%,17%,-28%,1%
O=Cc1ccc(-c2nc3ccccc3s2)o1,-2%,2%,-21%,19%,-15%,-2%
COc1ccccc1C1NC(=O)NC(C)=C1C(=O)OC1CCC(C)CC1 (stereo not drawn),/,5%,-14%,17%,-23%,/
CN1CCN(c2ncc3nc(-c4cc(F)cc(F)c4)c(=O)n(CCC#N)c3n2)CC1,4%[0.501 µM],-29%,/,/,/,/
O=C(Nc1cc(C(F)(F)F)ccc1-n1cncn1)c1ccc(Cl)cc1,-1%,-4%,10%,57%,-21%,/
O=S(=O)(NC1CCCC(NS(=O)(=O)c2c(F)cccc2F)C1)c1ccc2c(c1)OCCO2 (stereo not drawn),/,/,/,/,-10%,/
CC1=C(C(N)=O)C(c2ccc(C(C)C)cc2)n2nc(SCc3ccccc3F)nc2N1 (stereo not drawn),2%[59 µM],/,-3%,45%,-14%,/
O=C(NC(=S)Nc1cccc2cnccc12)c1ccccc1,40µM*,45µM*,0%,39%,-9%,-9%
CCCCC1=CC2=C(c3ccco3)C(=O)C(C)(OC(=O)c3ccc(OC)cc3)C(=O)C2=CN1CC(C)C (stereo not drawn),?,3.5µM*!,?,39%,-22%,/
CC(=O)n1cc(N(C(=O)CCl)c2ccc([N+](=O)[O-])cc2)c2ccccc21,50µM*,11%,-33%,2%,-30%,-8%
COC(=O)CCC(=O)Nc1ccc(C)cc1OC(=O)CCC(=O)OC,-17%[12.7 µM],79µM*,-3%,10%,0%,/
CCOc1cc(/C=C2\C(=O)N(c3ccc(C(N)=O)cc3)N=C2C)ccc1OC(=O)c1cccs1,45µM*,56µM*,50µM*,-21%,-28%,-17%
CNC1C(O)C(O)C(CO)O[C@H]1OC1C(O[C@@H]2C(O)C(O)[C@@H](N=C(N)N)C(O)C2N=C(N)N)OC(C)[C@]1(O)C=O (stereo partly drawn),-27%[2.33 µM],14%,/,/,/,/
CCc1ccc(NC(=S)N(Cc2ccc(Cl)cc2)Cc2ccc(C(=O)O)cc2)cc1,-36%,18µM*,-13%,-17%,-30%,/
O=C(/C=C/c1cccnc1)c1cccc(O)c1,35µM*,?,-24%,67%,?,/
Cc1sc2ncnc(SCC(=O)NC(C)(C)C)c2c1C,-13%,2%,-3%,41%,-26%,6%
O=C(CSc1nc2ccccc2[nH]1)Nc1nc(-c2cccc(Br)c2)cs1,?,7%,-9%,21%,-10%,-4%
Cc1ccc(CNCc2cc(Cl)ccc2O)cc1,15%[2.33 µM],/,7%,26%,-22%,-5%
COc1ccc(NS(=O)(=O)c2ccc(-c3n[nH]c(=S)n3Cc3ccccc3)cc2)cc1,4µM*,-5%,-35%,-15%,25µM*,-15%
N#Cc1c(NC(=S)NC(=O)c2ccccc2)sc2c1CCCCC2,/,/,/,?,-35%,/
Cc1ccc(NP(=O)(c2ccc(N(C)C)cc2NC(=O)c2cccs2)N2CCOCC2)cc1 (stereo not drawn),?,5%,0%,21%,-9%,4%
CC1(C)CCCN(C(=O)c2ccc3c(c2NCCO)C(=O)c2ccccc2C3=O)C1,35µM*,-17%,14µM*,-79%,40µM*,35µM*
CCOC(=O)c1cc2c(=O)n3ccccc3nc2n(Cc2ccco2)c1=NC(=O)c1cccc(OC)c1,-24%,28µM*,-15%,13%,-7%,0%
CCOc1ccc(NC(=O)CN2C(=O)COc3ccc(S(=O)(=O)Nc4ccccc4)cc32)cc1,-31%[59 µM],/,-28%,16%,-19%,/
SMILES,G9a block,Sfp PPTase inh,BAZ2B block,HP1b binding inh,JMJD2A Tudor inh,L3MBTL1 inh
CCOc1ccc(C(=O)Nc2ccc(CN3CCOCC3)cc2)cc1Br,-10%[59 µM],3%,-36%,-13%,?,-1%
CCN(Cc1ccccc1)Cc1c(F)cccc1F,?,?,/,?,20µM*,9%
Cc1ccc(S(=O)(=O)Nc2ccncc2)c(C)c1,-92%,6%,-3%,3%,89µM*,/
COc1ccc(/C=C/c2nnc(NC(=O)COc3ccc(Cl)cc3)s2)cc1,/,/,/,32%[57 µM],-5%[57.1 µM],/
COc1ccc(C(=O)N/N=C(\C)CC(=O)Nc2cccc(C(F)(F)F)c2)cc1,29%,14%,-17%,14%,-19%,/
Cc1ccc(-n2c3c(cc(-c4nc(-c5ccc(Cl)cc5)cs4)c2=O)C(=O)CC(C)(C)C3)cc1,15%[59 µM],/,6%,71%,19%,/
CCOC(=O)c1c(S(=O)(=O)N(C)C2CCCCC2)c(C)n(C)c1C,10%,11%,?,13%,-16%,/
COc1cccc(OC)c1C(=O)Nc1ccccc1NC(=O)c1c(OC)cccc1OC,79µM*,-3%,-1%,-3%,-8%,/
CCOC(=O)c1sc(SCC(=O)Nc2ccc(N(C)C)cc2)nc1N,11µM*,-4%,45µM*,?,?,-16%
Cc1ccc(C)c(N2CCN(S(=O)(=O)c3ccc(-c4cnc(C5CC5)o4)cc3)CC2)c1,-2%[12.7 µM],/,-36%,8%,-25%,/
CCCCCC(=O)/C=C/[C@H]1[C@H](O)CC(=O)[C@@H]1C/C=C\CCCC(=O)O,/,0%,/,/,/,/
O=[N+]([O-])c1ccc(-c2nc(-c3ccc(F)cc3)c(-c3ccncc3)[nH]2)cc1,35µM*,-29%,/,/,/,/
CCN(CC)S(=O)(=O)c1ccc(N2CCOCC2)c(NC(=O)C(=O)c2c(-c3ccccc3)cc3ccccn23)c1,35µM*,1%,-34%,-26%,-32%,/
O=C(CSc1nnc(Cc2cccs2)n1-c1ccc(Cl)cc1)NCc1ccc2c(c1)OCO2,50µM*,5%,-37%,41%,-18%,-6%
C=CCn1c(-c2cccc(OCC)c2)n[nH]c1=S,8.9µM*,-4%,-9%,38%,22µM*,6%
CC(C)(C)C(=O)NC(CC(=O)O)c1ccccc1 (stereo not drawn),50µM*,15%,-11%,47%,-6%,6%
COc1cc2c(CCNC(C)=O)c[nH]c2cc1O,20µM*!,/,/,27%,-1%,/
Cc1csc(NC(=O)c2nc3nccc(C)n3n2)n1,50µM*,5%,-1%,-4%,?,8%
